This is part of a sample that, as a whole, favours compounds with a hit. Of some 83,000 tested, about 20% had one in any assay.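 Percent growth is the endpoint: 0 to 100 indicates growth inhibition (40 means 60% inhibition), 0 means no net growth, and negative values indicate cell death.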 Values without a mark were called inactive. The source made the active and inactive calls. The calls were made as follows: active = growth percent below 10; inactive = the rest.
Columns and labels:
Test in all cases: NCI-60 one-dose screen, 48 h (100 = growth as untreated, 0 = no growth, -100 = all killed)
Conditions in all cases: 10 µM unless noted
DU-145 prostate = test system: DU-145 prostate
K-562 leukemia = test system: K-562 leukemia
MALME-3M melanoma = test system: MALME-3M melanoma
MDA-MB-231 breast = test system: MDA-MB-231 breast
RXF 393 renal = test system: RXF 393 renal
SF-268 CNS = test system: SF-268 CNS
SF-295 CNS = test system: SF-295 CNS
SF-539 CNS = test system: SF-539 CNS
UACC-257 melanoma = test system: UACC-257 melanoma
M14 melanoma = test system: M14 melanoma

Compound	growth (DU-145 prostate)	growth (K-562 leukemia)	growth (MALME-3M melanoma)	growth (MDA-MB-231 breast)	growth (RXF 393 renal)	growth (SF-268 CNS)	growth (SF-295 CNS)	growth (SF-539 CNS)	growth (UACC-257 melanoma)	growth (M14 melanoma)
COc1ccc(-c2[nH]ncc2Nc2cc(OC)c(OC)c(OC)c2)cc1	46.5%	57.2%	44.1%	53.3%	20.5%	53.1%	13%	1.83% (active)	66.5%	31.1%
COc1cc(OCc2cccc(-c3ccc(C(O)c4nccs4)cc3)c2C)cc(OC)c1C=O (configuration not stated)	53.6%	18%	7.88% (active)	54.5%	59.5%	65%	35.1%	69.4%	13.3%	32%
COc1ccc(/C=C2\CN(Cc3cn(CCCNc4ccnc5cc(Cl)ccc45)nn3)C/C(=C\c3ccc(OC)cc3)C2=O)cc1	40.2%	63.2%	98.4%	52.6%	27.7%	45.5%	72.6%	78.1%	56%	70.8%
CC1(C)CC(=O)C2=C(C1)Nc1cc3c(cc1C2c1ccc(F)cc1)OCO3 (configuration not stated)	117%	87.8%	81.2%	108%	82.3%	92.5%	64.3%	102%	110%	115%
COc1ccc(-c2c3c(N)c4c(nc3nc3c2c(C)nn3-c2ccccc2)CCCC4)cc1	80.4%	11.9%	113%	76.1%	84.2%	86%	84.9%	91.8%	108%	87.9%
CC(=O)Nc1ccccc1-c1n[nH]c(=O)[nH]c1=O	107%	107%	89.6%	104%	96.6%	105%	98.1%	91.3%		92%
Clc1ccc(C2=NN(c3ccccc3)[C@H](c3cn(-c4ccccc4)nc3-c3ccccc3)C2)cc1	119%	111%	103%	96.6%	106%	109%	108%	107%	92.2%	109%
COc1cc(/C=C2\C(=O)Nc3ccccc32)cc(OC)c1O	92.5%	7.58% (active)	118%	63.1%	71.3%	78.3%	60.6%	68.8%	62.6%	53.6%
Cc1ccc(N=c2nc3sc4c(C)ccc(C)c4n3c(N)c2C#N)cc1	105%	88.6%	125%	93.9%	124%	92.6%	91.1%	99.1%		102%
Cc1nn(-c2ccccc2)c2nc3nc4c(c(N)c3c(-c3ccc(Cl)cc3)c12)CCCC4	109%	53.4%	108%	91.5%	90.9%	105%	96%	96.9%	91.9%	106%
Cc1nc2cc(Nc3nc(NCCO)nc(Nc4ccc(F)cc4)n3)ccc2n1Cc1ccccc1	88.5%	19.2%	105%	80.3%	90.2%	92.2%	86.4%	94.4%	98.8%	93%
O=c1[nH]c(-c2ccccn2)nc2sc3c(c12)CCCCCC3	48.8%	20.4%	61.9%	49.3%	50.7%	40.6%	-6% (active)	61.7%		46.1%
COc1cc(C(=O)/C=C/c2c(-c3cccs3)nc3sccn23)cc(OC)c1OC	3.28% (active)	15.4%	34.8%	7.07% (active)	-20.7% (active)	17.7%	-35.8% (active)	-27.6% (active)	5.19% (active)	7.73% (active)
COc1ccc(S(=O)(=O)ON=C2C=C(C)C(=O)C(C)=C2)cc1	101%	48.7%	102%	62.5%	81.6%	92.6%	93%	94%	98.6%	99.9%
Cc1ccc(S(=O)(=O)c2ccc3[nH]c(=O)[nH]c(=O)c3c2)cc1	107%	87.2%	119%	101%	114%	104%	116%	101%	91.5%	101%
Cl.Fc1c[c-]c(-c2ccccn2)c(F)c1.[Pt].c1ccc([PH+](CC[PH+](c2ccccc2)c2ccccc2)c2ccccc2)cc1	-99.6% (active)	-11.4% (active)	-87.2% (active)	-74.2% (active)	-84.4% (active)	-57.7% (active)	-88% (active)	-94.6% (active)	-59.1% (active)	-84.7% (active)
CCCCOC(=O)C1OC(Oc2ccc3c(C)cc(=O)oc3c2)[C@@H](OC(C)=O)C(OC(C)=O)C1OC(C)=O (some centres not stated)	104%	106%	89.1%	104%	106%	97.4%	96.1%	96%	93.9%	93.9%
O=C1/C(=C/c2ccc(Cl)cc2)N=C(c2ccccc2)N1CCc1cccs1	48.4%	62.3%	65%	64.8%	69.9%	74.7%	51.5%	40.3%	56.3%	42.2%
Cc1nn(CC(=O)O)c2c1C(=O)CC(C)(C)C2	118%	123%	118%	114%	117%	103%	102%	102%	96.9%	93.2%
COc1cc2cc(Oc3ccc(NC(=O)Nc4ccc(Cl)c(C(F)(F)F)c4)cc3)c(C)nc2cc1OCCN1CCCCC1	-85.2% (active)	-48.1% (active)	-78.4% (active)	-87.2% (active)	44.2%	3.42% (active)	57.5%	-89.8% (active)	-49.4% (active)	-67.4% (active)
C[C@@H](Oc1cc(-c2cnn(C3CC4(CCCNC4)C3)c2)cnc1N)c1c(Cl)ccc(F)c1Cl (some centres not stated)	36.7%	0.205% (active)	-64.7% (active)	2.82% (active)	-9.61% (active)	23%	14.4%	11.2%	-87.2% (active)	-59.5% (active)
COc1cc(/C=C/C(=O)C2=C(/C=C/c3ccc(O)c(OC)c3)NC(=O)NC2c2ccc(O)c(OC)c2)ccc1O (configuration not stated)	111%	87%	117%	67.7%	97.1%	93.5%	93.1%	87%	85.6%	94%
Cc1ccc(S(=O)(=O)N2CCc3ccc(O)c4c3C2CCc2ccccc2-4)cc1 (configuration not stated)	106%	94.1%	97.2%	95.2%	117%	97.1%	104%	105%	105%	98.6%
Cc1c(C(=O)Nc2nc(-c3ccccc3)cs2)nnn1-c1cccc2ccccc12	64.7% [50 µM]	30.5% [50 µM]	55.4% [50 µM]	68.7% [50 µM]	89.1% [50 µM]	72.5% [50 µM]	37.2% [50 µM]	69.2% [50 µM]	44.9% [50 µM]	64.7% [50 µM]
CCCCCCCCCCCCSC1=CC(=O)C=CC1=O	111%	75%	102%	97.2%	78%	44.6%	51.8%	27.7%	73.2%	89.5%
COc1cc(-c2nc(SC(C)C)nc(Nc3ccccc3C)c2C#N)cc(OC)c1OC	113%	98.6%	104%	102%	120%	106%	102%	103%	113%	104%
O=C(c1cnn2c1NC(c1ccc(F)cc1)C2)N1CCCCC1 (configuration not stated)	103%	103%	97.7%	106%	111%	96.7%	103%	97.8%	96.3%	101%

From PubChem BioAssay (NCI)
